# Experimental data: PMC4336329 (PLoS ONE, 2015)
# Out of some 310,000 compounds screened, about 14,000 (4.5%) showed an effect of 50% or more. The effect is printed as a negative number. Many of the other results were omitted from the sample, so strong results are more common in it than they were.
# Molecular target: human ether-à-go-go-related gene (hERG) potassium channel (human, UniProt Q12809)
# Experiment: primary screen, population patch clamp on CHO cells stably expressing hERG; higher = less effect of the substance
# 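Further: peak tail current of the secondary pulse compared with the same well before compound.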
# Sequence of human ether-à-go-go-related gene (hERG) potassium channel (Q12809 whole entry, looked up): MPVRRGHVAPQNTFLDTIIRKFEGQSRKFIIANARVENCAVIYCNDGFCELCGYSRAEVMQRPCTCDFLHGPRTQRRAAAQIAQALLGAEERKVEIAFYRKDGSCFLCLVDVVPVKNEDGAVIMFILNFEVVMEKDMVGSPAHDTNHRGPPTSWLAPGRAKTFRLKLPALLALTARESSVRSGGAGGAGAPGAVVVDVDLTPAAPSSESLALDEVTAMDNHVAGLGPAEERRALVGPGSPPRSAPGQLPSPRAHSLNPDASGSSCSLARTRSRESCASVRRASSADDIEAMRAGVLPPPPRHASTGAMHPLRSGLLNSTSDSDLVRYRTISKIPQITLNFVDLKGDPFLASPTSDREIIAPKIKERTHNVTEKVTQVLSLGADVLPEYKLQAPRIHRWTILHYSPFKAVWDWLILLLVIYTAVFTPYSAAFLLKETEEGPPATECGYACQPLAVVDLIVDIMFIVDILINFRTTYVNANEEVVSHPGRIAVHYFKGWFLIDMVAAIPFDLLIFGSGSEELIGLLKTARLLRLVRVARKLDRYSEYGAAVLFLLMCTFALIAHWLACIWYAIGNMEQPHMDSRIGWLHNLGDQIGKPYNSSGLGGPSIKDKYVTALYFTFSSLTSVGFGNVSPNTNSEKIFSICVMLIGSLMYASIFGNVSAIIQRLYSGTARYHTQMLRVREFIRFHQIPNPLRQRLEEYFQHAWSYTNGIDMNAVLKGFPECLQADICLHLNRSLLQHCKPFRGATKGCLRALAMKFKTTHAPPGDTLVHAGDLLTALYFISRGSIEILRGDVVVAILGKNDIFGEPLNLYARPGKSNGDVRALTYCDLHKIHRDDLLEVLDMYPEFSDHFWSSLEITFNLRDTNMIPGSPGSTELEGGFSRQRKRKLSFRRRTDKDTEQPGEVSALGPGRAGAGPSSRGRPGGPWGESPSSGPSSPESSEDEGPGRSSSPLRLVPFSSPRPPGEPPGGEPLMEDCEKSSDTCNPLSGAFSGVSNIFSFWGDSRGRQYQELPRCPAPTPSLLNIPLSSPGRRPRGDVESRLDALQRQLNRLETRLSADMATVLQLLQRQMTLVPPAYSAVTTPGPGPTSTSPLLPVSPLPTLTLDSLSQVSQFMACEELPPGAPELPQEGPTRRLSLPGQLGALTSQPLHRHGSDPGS
row,SMILES,"hERG current change (%, negative = inhibition) at 10uM [%]"
1,NC(=O)c1nc(C(=O)N2CCN(c3ccccc3)CC2)c2ccccc2n1,2.14
2,COCCN(C(=O)c1ccc(NC2CC2)c([N+](=O)[O-])c1)c1c(N)n(CC(C)C)c(=O)[nH]c1=O,-5.42
3,COc1ccc(OC)c(CCNC(=O)CCn2nc(C)c3c(C)n(-c4ccccc4)nc3c2=O)c1,18.5
4,CCn1c(SCC(=O)Nc2ccccc2C)nnc1-c1ccccc1O,1.99
5,COc1ccc(S(=O)(=O)N2CC(=O)Nc3ccccc32)cc1,-6.04
6,Cc1ccccc1N1CC(C(=O)O)CC1=O (stereo not shown),14.1
7,COc1ccc(-n2cc(CN[C@H]3CCCCNC3=O)c(-c3cccc(F)c3)n2)cc1,-64.1
8,Nn1cnc2cc3ccccc3cc2c1=O,8.16
9,CC(=O)Nc1sc2c(c1C(=O)N1CCOCC1)CCCCC2,17.9
10,CCCn1nc2cc(C(=O)NCc3ccc(C)cc3)ccc2c1OCC,-1.4
11,O=C(CN1CCN(C(C(=O)Nc2ccc(Cl)cc2C(F)(F)F)c2ccccc2)CC1)NC1CC1 (stereo not shown),-70.2
12,CC(=O)Nc1cccc(C(=O)OCCCOc2ccc(F)cc2)c1,18.8
13,O=C(Cc1ccc(F)cc1)Nc1c(C(=O)N2CCN(c3ncccn3)CC2)oc2ccccc12,-56
14,COc1ccc(-c2c[n+]3c4n2CCCCC4=C(c2ccc(Br)cc2)C3)cc1.[Br-],-75.1
15,O=C(Nc1ccccc1N1CCOCC1)C1CCCCN1S(=O)(=O)c1ccccc1 (stereo not shown),-20.8
16,CCOC(=O)NC(C(Cl)(Cl)Cl)S(=O)(=O)c1ccccc1 (stereo not shown),-6.98
17,Cc1ccc(S(=O)(=O)N(C)CC(=O)O/N=C(\N)c2ccc([N+](=O)[O-])cc2)cc1,-45.9
18,COc1cc(OC)c(OC)cc1CN1CCN(Cc2cccc(F)c2)CC1.O=C(O)C(=O)O,10.2
19,Cc1ccccc1-c1nc(CN2CCC(C(=O)NCCC3=CCCCC3)CC2)c(C)o1,-66.7
20,CCN(CC)S(=O)(=O)c1ccc(N2CCN(C)CC2)c(NC(=O)COc2ccc(F)cc2Cl)c1,-59
21,O=C(O)c1ccccc1C(=O)NCc1cccnc1,-32.8
22,COc1ccc(C(=O)Nc2cc(C)c3c(=O)oc4ccccc4c3n2)cc1,7.49
23,Cc1nc2ccccc2c2c1CC(C)S2 (stereo not shown),-16.8

row,SMILES,"hERG current change (%, negative = inhibition) at 10uM [%]"
1,Cc1ccc(CN2CC(C(=O)N(Cc3nnc(-c4ccccc4Cl)o3)C3CC3)CC2=O)cc1 (stereo not shown),-45.2
2,CCCC1=NN(c2ccc([N+](=O)[O-])cc2)C(=O)/C1=C\N(C)C,-7.95
3,COc1ccc(C(c2oc(CO)cc(=O)c2O)c2oc(CO)cc(=O)c2O)cc1OC,14.3
4,CNC(=S)N1CCc2cc(OC)c(OC)cc2C1COc1ccc(F)cc1 (stereo not shown),-22.6
5,CCCc1cc(=O)oc2c(C)c(OCC(=O)NC3CCN(Cc4ccccc4)CC3)ccc12,-51.4
6,Cc1ccc(C(=O)COC(=O)CNC(=O)Cc2ccccc2)cc1,-2.44
7,O=C(NCc1ccco1)c1cc(-c2cccnc2)nc2ccccc12,-52.6
8,Cc1ccc(CNC(=O)C23CN(Cc4ccccc4)CC2C(c2ccc([N+](=O)[O-])cc2)=NO3)o1 (stereo not shown),-49.6
9,C[C@H](N)C(=O)N1CCC(C(=O)N[C@@H](Cc2ccccc2)C(=O)Nc2ccc(F)cc2)CC1,-5.88
10,COc1cc([N+](=O)[O-])ccc1NC(=O)NCC1CCN(Cc2ccc(Cl)cc2)CC1,-60.9
11,CCOC(=O)N1CCN(C2CC(=O)N(c3ccc(C)cc3)C2=O)CC1 (stereo not shown),1.62
12,Cc1ccccc1CN(CC(=O)Nc1cccc([N+](=O)[O-])c1)S(=O)(=O)c1ccc(Cl)cc1,15.1
13,O=C(COc1ncnc2ccccc12)Nc1ccc(S(=O)(=O)N2CCOCC2)cc1,9.94
14,Cc1sc2nc(C3CC3)nc(N3CCN(C(=O)c4ccc(Cl)cc4)CC3)c2c1C.Cl,-57.1
15,O=C(O)C1=C[C@@H](c2ccc(Br)cc2)C[C@@H](OCc2ccc(CO)cc2)O1,18.2
16,Cc1ccccc1C(=O)Nc1ccccc1NC(=O)c1ccccc1Br,25.4
17,COc1ccc(CC(=O)Nc2ccc(N3CCOCC3)cc2)cc1S(=O)(=O)N1CCOCC1,0.936
18,O=C(Oc1ccc(F)cc1)c1cccnc1,17.1
19,COC(=O)C1Cc2ccccc2CN1S(=O)(=O)c1ccc(C)cc1 (stereo not shown),1.57
20,C=CCN(CC(O)c1cccc([N+](=O)[O-])c1)C(C)CCc1ccccc1.Cl (stereo not shown),-36.4
21,CCN(CC)c1ccc(CNc2nnnn2C)cc1,19.3
22,O=C(NCC(c1cccnc1)N1CCN(c2ccc(F)cc2)CC1)c1cccc(Cl)c1 (stereo not shown),-66.2
23,Cc1c(C(=O)OC(C)C)sc(NC(=O)c2cccnc2)c1C#N,18.3
